# PubChem BioAssay (Tox21)
# Inconclusive results are not listed. Entries that show only a call come without a potency. Active and inactive are the calls of the source. Calls come from the whole dose curve.
# Molecular target: Thyrotropin receptor (Homo sapiens) (UniProt P16473)
# Assay: qHTS assay to identify small molecule antagonists of the thyroid stimulating hormone receptor (TSHR) signaling pathway (AID 1259385); note: nearly all actives have a fitted effect of over 20% in size
# Settings: TSHR-HEK293 cAMP HTRF, TSH-stimulated antagonist mode; series mostly up to 92.4 µM
# Excerpt: U.S. Tox21 Program National Center for Advancing Translational Sciences [NCATS] NIH Chemical Genomics Center [NCGC] U.S. Environmental Protection Agency [EPA] National Institutes of Environmental Health Sciences [NIEHS] National Toxicology Program [NTP] U.S. Food and Drug Administration [FDA] Tox21 Assay Overview: TSHR is the receptor for thyrotropin (thyroid stimulating hormone or TSH), a member of the glycoprotein hormone family. TSH is released by the anterior pituitary gland and is the main regulator of thyroid gland growth and development. Upon binding circulating thyrotropin, a G-protein signal cascade activates adenylyl cyclase and […] cAMP concentration is increased. cAMP is a key second messenger involved extensively in cellular signal transduction pathways associated with the majority of G-protein coupled receptors (GPCRs). The activation of these GPCRs by neurotransmitters, lipids, nucleotides, peptides and hormones results in the activation or the inhibition of plasma membrane-bound adenylate cyclase through heterotrimeric G-proteins. A cell-based TSHR assay can be used to screen chemical compounds that modulate TSHR either in agonist or antagonist mode.
# Tox21 Assay Protocol Summary: TSHR-Hek293 cells were dispensed at 800 cells/4uL/well in 1536-well white plates using a Multidrop dispenser. After the assay plates were incubated at a 37C/5% CO2 incubator for 18 hrs, 23 nL of compounds dissolved in DMSO, positive controls or DMSO only was transferred to the assay plate by a pin tool, followed by 1 ul medium containing Ro20-1724. For the antagonist mode screening, 1 uL of TSH was added on the top of the cell/compound mixtures to achieve a final agonist concentration of 1.5 ng/mL. After 30 min of incubation at room temperature, 2.5 ul/well of cAMP-d2 and 2.5 ul/well of anti-cAMP-cryptate were added respectively into the assay plates using a Flying Reagent Dispenser. The plates were incubated at room temperature for 1 hr. The fluorescence intensity in the plates was measured using an Envision plate reader. Each test compound was measured at 15 concentrations and in triplicates.
# Chain of Thyrotropin receptor (Homo sapiens) (P16473 whole entry, looked up): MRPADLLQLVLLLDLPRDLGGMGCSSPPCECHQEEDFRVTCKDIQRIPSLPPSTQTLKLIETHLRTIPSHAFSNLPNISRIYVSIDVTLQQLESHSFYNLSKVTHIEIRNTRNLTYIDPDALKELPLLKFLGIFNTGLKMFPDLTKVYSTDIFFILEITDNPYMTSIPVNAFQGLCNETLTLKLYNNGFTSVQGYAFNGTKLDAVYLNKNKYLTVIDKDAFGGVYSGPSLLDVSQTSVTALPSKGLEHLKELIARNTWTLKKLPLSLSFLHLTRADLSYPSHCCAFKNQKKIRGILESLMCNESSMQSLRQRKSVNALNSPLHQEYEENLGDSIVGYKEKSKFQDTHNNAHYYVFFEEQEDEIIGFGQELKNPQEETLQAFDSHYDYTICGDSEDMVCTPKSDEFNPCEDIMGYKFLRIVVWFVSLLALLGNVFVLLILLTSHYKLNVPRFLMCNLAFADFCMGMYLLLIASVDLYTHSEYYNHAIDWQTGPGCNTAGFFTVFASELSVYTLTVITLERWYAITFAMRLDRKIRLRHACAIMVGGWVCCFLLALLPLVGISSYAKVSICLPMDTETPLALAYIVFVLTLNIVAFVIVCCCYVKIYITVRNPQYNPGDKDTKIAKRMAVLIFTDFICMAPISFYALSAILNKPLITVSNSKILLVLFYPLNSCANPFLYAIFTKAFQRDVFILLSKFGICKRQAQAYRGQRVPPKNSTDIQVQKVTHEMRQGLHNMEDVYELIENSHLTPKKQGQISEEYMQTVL
SMILES,Potency,"activity change, negative = inhibition"
O=C(O)COCC(=O)O,inactive,
CC(C)CC(C)(C)C,inactive,
COc1ccc(C(=O)Nc2ccccc2)cc1[N+](=O)[O-],inactive,
CC(O)CN (stereo not given),inactive,
COc1ccc(CN(CCN(C)C)c2ncccn2)cc1,inactive,
CCC(C)CCCC(C)(C)O (stereo not given),inactive,
C=CC(=O)OCCCCCCCCCC,inactive,
O=C(O)c1ccncc1,inactive,
CCn1nc(Cc2ccccc2)cc1C1CCN(C[C@H]2C[C@H](N(C)[C@@H](C(=O)O)C(C)C)C[C@@H]2c2cccc(F)c2)CC1,inactive,
CO[C@@H]1COCC[C@@H]1N[C@@H]1CC[C@@](C(=O)N2CCc3ncc(C(F)(F)F)cc3C2)(C(C)C)C1,inactive,
O=C(OCCOCCOCCOC(=O)c1ccccc1)c1ccccc1,inactive,
C[Si](C)(C)O[Si](C)(C)O[Si](C)(C)C,inactive,
Cc1ccc2c(Cl)cc(Cl)c(O)c2n1,inactive,
CCCCCCCCNC,inactive,
CCCCCCCCCCCCN1CCOCC1,inactive,
O=C(O)c1c2ccccc2cc2ccccc12,inactive,
O=Cc1ccc(Cl)c([N+](=O)[O-])c1,inactive,
CCCCC(CC)COCCC#N (stereo not given),inactive,
CC1(C)CC(O)CC(C)(C)N1[O],inactive,
CC(C)(C(=O)O)c1ccc(C(O)CCCN2CCC(C(O)(c3ccccc3)c3ccccc3)CC2)cc1 (stereo not given),inactive,

SMILES,Potency,"activity change, negative = inhibition"
CCCCCCCCCCCCCCCCC(=O)O,inactive,
O=[N+]([O-])c1ccccc1CCO,inactive,
CCN(CC)CC(=O)OCC(=O)[C@@]1(O)CC[C@H]2[C@@H]3CCC4=CC(=O)CC[C@]4(C)[C@H]3[C@@H](O)C[C@@]21C,inactive,
CCCC1CCCC(=O)O1 (stereo not given),inactive,
Clc1cc(Cl)c2c(c1)N=C1CCCCCN1C2,inactive,
Cc1ccc(NC=O)c(C)c1,inactive,
C=Cc1ccc(C=C)cc1,inactive,
CC(C)NC(=O)c1ccccc1N,inactive,
CC(=O)S[C@H](C(=O)N[C@H]1Cc2ccccc2[C@H]2CCC[C@@H](C(=O)O)N2C1=O)C(C)C,inactive,
OCC(O)c1ccccc1 (stereo not given),inactive,
CCCCCCCCCCCCCCCCCCCl,,0.518% [at 8.39 µM] (inactive)
NC(=O)c1cc[n+](CC2=C(C(=O)[O-])N3C(=O)[C@@H](NC(=O)Cc4cccs4)[C@H]3SC2)cc1,inactive,
NC(=O)c1ccccc1C(N)=O,inactive,
Cc1c(Cl)cccc1Nc1ccccc1C(=O)O,inactive,
O=C(O)c1ccc2c(c1)nc(C(=O)NC1CCN(C3CC3)CC1)n2Cc1cc(-c2ccc(Cl)s2)on1,,2.44% [at 19 µM] (inactive)
CC(Cc1ccccc1)(NC(=O)CN)c1ccccc1 (stereo not given),inactive,
O=C1OC(=O)C2CC=CCC12 (stereo not given),inactive,
Clc1ccccc1-c1nc(-c2ccncc2)no1,inactive,
O=C(O)c1ccccc1-n1cc(C(=O)O)c(=O)c2cc(Nc3c(F)cc(F)cc3Cl)c(Cl)cc21,inactive,
CC(=O)Nc1ccccc1O,inactive,
